This passage reports outcome and AC50 results from PubChem BioAssay (EPA / NIEHS).

Conditions in all cases: mRNA level, 48 h; actives raise or lower the signal
Read-out in one assay: HGF (gene 3082)
Description: LTEA_HepaRG_HGF: Life Technologies and Expression Analysis (LTEA) Assay for Hepatocyte Growth Facto (HGF) using HepaRG (AID 2283505). The method, boiled down:
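Read-out is HGF transcript level by qRT-PCR, normalized to three housekeeping genes, fitted bidirectionally against 0.5% DMSO vehicle. Human HepaRG cells received test chemicals for 48 h at up to 100 uM.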

Read-out in assay [1]: Insulin Like Growth Factor 1 (IGF1), IGF1 (gene 3479)
Description: LTEA_HepaRG_IGF1: Life Technologies and Expression Analysis (LTEA) Assay for Insulin Like Growth Factor 1 (IGF1) using HepaRG (AID 2283506). The essentials: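 Cells are thawed, plated and cultured 48 h, then exposed in duplicate to chemical (highest 100 uM, half-log steps, 0.5% DMSO) for another 48 h. Total RNA is analysed by Fluidigm qRT-PCR for IGF1 expression relative to vehicle.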

Read-out in assay [2]: Intercellular Adhesion Molecule 1 (ICAM1), ICAM1 (gene 3383)
Description: LTEA_HepaRG_ICAM1: Life Technologies and Expression Analysis (LTEA) Assay for Intercellular Adhesion Molecule 1 (ICAM1) using HepaRG (AID 2283507). The essentials:
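Readout is qRT-PCR mRNA level, normalized to three housekeeping genes and fitted bidirectionally against 0.5% DMSO vehicle. Human HepaRG cultures received compound for 48 h, top concentration 100 uM with half-log dilutions.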

Read-out in assay [3]: Insulin-like growth factor-binding protein 1 (IGFBP1), IGFBP1 (gene 3484)
Description: LTEA_HepaRG_IGFBP1: Life Technologies and Expression Analysis (LTEA) Assay for Insulin-like growth factor-binding protein 1 (IGFBP1) using HepaRG (AID 2283508). The essentials:
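Thawed HepaRG cells are plated for 48 h, switched to serum-free induction medium, then dosed in duplicate for another 48 h (100 uM top, half-log steps). Lysates in RLT go to qRT-PCR, and gain or loss of signal is fitted relative to vehicle.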

Read-out in assay [4]: Interleukin 6 (IL6), IL6 (gene 3569)
Description: LTEA_HepaRG_IL6: Life Technologies and Expression Analysis (LTEA) Assay for Interleukin 6 (IL6) using HepaRG (AID 2283509). The essentials:
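Changes in IL6 mRNA, up or down relative to 0.5% DMSO controls, were derived from concentration-response curves in human HepaRG cells treated for 48 h at up to 100 uM, with ACTB, GAPDH and POLR2A as normalizers.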

Read-out in assay [5]: Interleukin 6 Receptor (IL6R), IL6R (gene 3570)
Put plainly: LTEA_HepaRG_IL6R: Life Technologies and Expression Analysis (LTEA) Assay for Interleukin 6 Receptor (IL6R) using HepaRG (AID 2283510).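 As to AC50: TaqMan qRT-PCR signal normalized to ACTB GAPDH and POLR2A housekeeping genes.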 The method, boiled down: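 Cells were thawed, plated and cultured 48 h, then medium was changed to serum-free induction medium. Chemicals were added in duplicate (100 uM top, half-log steps, 0.5% DMSO) for 48 h. Lysates were analyzed by qRT-PCR for IL6R expression.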

Read-out in assay [6]: Potassium channel subfamily K member 1 (KCNK1), KCNK1 (gene 3775)
Put plainly: LTEA_HepaRG_KCNK1: Life Technologies and Expression Analysis (LTEA) Assay for Potassium channel subfamily K member 1 (KCNK1) using HepaRG (AID 2283511). The method, boiled down: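 Human HepaRG cultures receive test chemicals for 48 h in 0.5% DMSO, top concentration 100 uM with half-log dilutions. Induction or suppression of KCNK1 mRNA relative to DMSO is derived by bidirectional fitting of qRT-PCR data.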

Read-out in assay [7]: Lipase C (LIPC), LIPC (gene 3990)
Put plainly: LTEA_HepaRG_LIPC: Life Technologies and Expression Analysis (LTEA) Assay for Lipase C (LIPC) using HepaRG (AID 2283514). The essentials:
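In this multiplexed gene-expression screen, human HepaRG cultures received test chemicals for 48 h across eight concentrations with 100 uM highest, in duplicate. Values reflect LIPC mRNA induction or suppression versus DMSO vehicle, from normalized qRT-PCR.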

Read-out in assay [8]: Lipoprotein lipase (LPL), LPL (gene 4023)
Put plainly: LTEA_HepaRG_LPL: Life Technologies and Expression Analysis (LTEA) Assay for Lipoprotein lipase (LPL) using HepaRG (AID 2283515). The method, boiled down: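 Concentration-response testing used half-log steps from 100 uM in 0.5% DMSO on human HepaRG cells, 48 h, duplicate wells. Phenobarbital 1 mM served as induction control; LPL mRNA was normalized to ACTB, GAPDH, POLR2A.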

Read-out in assay [9]: MicroRNA 122 (MIR122), gene 406906
Put plainly: LTEA_HepaRG_MIR122: Life Technologies and Expression Analysis (LTEA) Assay for MicroRNA 122 (MIR122) using HepaRG (AID 2283516). Also: the transcript read is the microRNA miR-122. The essentials:
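Human liver HepaRG cultures receive test chemicals for 48 h at eight half-log concentrations from 100 uM. Expression is quantified by qRT-PCR with ACTB/GAPDH/POLR2A normalization and fitted bidirectionally against 0.5% DMSO.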

Read-out in assay [10]: matrix metalloproteinase-10 (MMP10), MMP10 (gene 4319)
Put plainly: LTEA_HepaRG_MMP10: Life Technologies and Expression Analysis (LTEA) Assay for matrix metalloproteinase-10 (MMP10) using HepaRG (AID 2283517). The method, boiled down:
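In differentiated HepaRG cultures kept in 0.5% DMSO, test chemicals act for 48 h over an eight-point range with a top dose of 100 uM. Expression is then quantified by TaqMan RT-PCR against ACTB, GAPDH and POLR2A.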

Read-out in another assay: MYC, MYC (gene 4609)
Description: LTEA_HepaRG_MYC: Life Technologies and Expression Analysis (LTEA) Assay for MYC using HepaRG (AID 2283518). The method, boiled down:
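HepaRG, ~100,000 cells/well, collagen I; 48 h plating; serum-free induction medium; 48 h dosing, duplicate, 100 uM top, half-log, 0.5% DMSO; total RNA → qRT-PCR MYC; gain/loss fit vs DMSO.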

Read-out in assay [11]: matrix metalloproteinase-3 (MMP3), MMP3 (gene 4314)
Put plainly: LTEA_HepaRG_MMP3: Life Technologies and Expression Analysis (LTEA) Assay for matrix metalloproteinase-3 (MMP3) using HepaRG (AID 2283519). The method, boiled down:
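Human liver HepaRG cultures received chemicals (top concentration 100 uM, 0.5% DMSO) for 48 h in duplicate. MMP3 mRNA induction or loss was then assessed via TaqMan qRT-PCR with housekeeping-gene normalisation.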

Read-out in assay [12]: Paternally Expressed 10 (PEG10), PEG10 (gene 23089)
Put plainly: LTEA_HepaRG_PEG10: Life Technologies and Expression Analysis (LTEA) Assay for Paternally Expressed 10 (PEG10) using HepaRG (AID 2283520).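 As to AC50: PEG10 transcript by qRT-PCR normalised to ACTB GAPDH and POLR2A.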 The method, boiled down: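 Human HepaRG cultures are dosed for 48 h across an eight-point half-log series starting at 100 uM, with 0.5% DMSO as vehicle and baseline. Gain or loss of PEG10 transcript is measured by qRT-PCR and fitted in both directions.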

Read-out in assay [13]: Nuclear factor NF-kappa-B p105 subunit (Homo sapiens) (UniProt P19838)
Description: LTEA_HepaRG_NFKB1: Life Technologies and Expression Analysis (LTEA) Assay for Nuclear Factor Kappa B Subunit 1 (NFKB1) using HepaRG (AID 2283521).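 Also: TaqMan qRT-PCR transcript normalised to ACTB GAPDH and POLR2A housekeeping genes.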 The essentials:
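Differentiated human HepaRG cells were exposed for 48 h in serum-free induction medium to eight concentrations (top 100 uM, half-log steps, 0.5% DMSO), in duplicate. NFKB1 mRNA was measured by TaqMan qRT-PCR, normalized to ACTB/GAPDH/POLR2A, and fitted bidirectionally against DMSO.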

Read-out in assay [14]: Protein phosphatase 2A (PPP2R4), PTPA (gene 5524)
Put plainly: LTEA_HepaRG_PPP2R4: Life Technologies and Expression Analysis (LTEA) Assay for Protein phosphatase 2A (PPP2R4) using HepaRG (AID 2283522). The essentials:
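Cells were plated, cultured 48 h, switched to serum-free induction medium, then dosed for 48 h (8 points, max 100 uM, 0.5% DMSO). RNA was isolated and PPP2R4 expression measured by TaqMan qRT-PCR.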

Read-out in assay [15]: Phosphatase and tensin (PTEN), PTEN (gene 5728)
Description: LTEA_HepaRG_PTEN: Life Technologies and Expression Analysis (LTEA) Assay for Phosphatase and tensin (PTEN) using HepaRG (AID 2283523). The essentials: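 Expression of PTEN is quantified in the human liver line HepaRG following two days of dosing (top concentration 100 uM, half-log dilutions, 0.5% DMSO). Values derive from bidirectional curve fitting relative to DMSO controls.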

Read-out in assay [16]: solute carrier (SLC22A1), SLC22A1 (gene 6580)
Description: LTEA_HepaRG_SLC22A1: Life Technologies and Expression Analysis (LTEA) Assay for solute carrier (SLC22A1) using HepaRG (AID 2283524). The method, boiled down:
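Transcript induction or suppression of SLC22A1 in human HepaRG cultures is scored after 48 h chemical treatment, with DMSO (0.5%) as baseline for bidirectional fitting. Concentrations span eight half-log points topping at 100 uM.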

Read-out in assay [17]: Keratin 19 (KRT19), KRT19 (gene 3880)
Description: LTEA_HepaRG_KRT19: Life Technologies and Expression Analysis (LTEA) Assay for Keratin 19 (KRT19) using HepaRG (AID 2283512). The essentials: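 KRT19 transcript levels, measured by Fluidigm qRT-PCR against three housekeeping genes, are fitted for gain or loss of signal relative to DMSO. Human HepaRG cells receive test chemicals (top 100 uM, half-log steps, 0.5% DMSO) for 48 hours.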

Read-out in assay [18]: JUN Transcription Factor, JUN (gene 3725)
Description: LTEA_HepaRG_JUN: Life Technologies and Expression Analysis (LTEA) Assay for JUN Transcription Factor using HepaRG (AID 2283513). The essentials:
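Read-out is JUN transcript level by TaqMan qRT-PCR, normalized to ACTB, GAPDH and POLR2A, after 48 h chemical treatment of HepaRG cells. Concentration-response spanned eight half-log points up to 100 uM in 0.5% DMSO.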

Calls of active or inactive are those of the source. The calls were made as follows: active = hit-call score of the fitted dose curve at least 0.9, where 1 is the maximum; inactive = score below 0.9.

Nuclear factor NF-kappa-B p105 subunit (Homo sapiens), sequence (P19838 whole entry, looked up): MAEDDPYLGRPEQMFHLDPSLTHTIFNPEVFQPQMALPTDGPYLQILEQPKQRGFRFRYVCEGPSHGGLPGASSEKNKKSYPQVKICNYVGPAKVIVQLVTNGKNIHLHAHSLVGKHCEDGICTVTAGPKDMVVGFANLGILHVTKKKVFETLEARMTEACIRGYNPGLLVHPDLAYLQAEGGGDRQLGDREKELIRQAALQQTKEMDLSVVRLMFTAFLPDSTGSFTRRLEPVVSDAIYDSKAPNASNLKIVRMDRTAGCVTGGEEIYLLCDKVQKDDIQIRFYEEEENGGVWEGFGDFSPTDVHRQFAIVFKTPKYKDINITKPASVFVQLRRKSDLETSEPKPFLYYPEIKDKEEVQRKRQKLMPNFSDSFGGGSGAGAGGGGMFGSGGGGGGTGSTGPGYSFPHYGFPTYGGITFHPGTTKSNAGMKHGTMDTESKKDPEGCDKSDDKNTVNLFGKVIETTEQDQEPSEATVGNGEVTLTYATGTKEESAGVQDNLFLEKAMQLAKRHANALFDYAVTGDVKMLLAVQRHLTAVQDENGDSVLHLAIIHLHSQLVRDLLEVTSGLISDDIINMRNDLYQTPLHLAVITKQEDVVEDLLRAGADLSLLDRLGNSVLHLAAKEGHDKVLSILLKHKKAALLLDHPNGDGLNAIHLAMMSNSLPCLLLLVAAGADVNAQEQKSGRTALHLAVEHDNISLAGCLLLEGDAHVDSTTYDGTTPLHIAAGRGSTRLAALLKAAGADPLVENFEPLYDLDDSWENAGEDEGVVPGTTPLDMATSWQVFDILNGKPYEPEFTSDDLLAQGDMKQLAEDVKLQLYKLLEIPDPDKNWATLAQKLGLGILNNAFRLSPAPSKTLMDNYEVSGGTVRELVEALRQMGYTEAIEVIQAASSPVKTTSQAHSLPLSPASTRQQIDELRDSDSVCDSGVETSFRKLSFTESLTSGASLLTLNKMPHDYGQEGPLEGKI

As for `CCC(C)(CC)c1cc(NC(=O)c2c(OC)cccc2OC)on1`, the molecule was classed as inactive (with HGF (gene 3082); in assay [2]; in assay [4]; in [5]; in assay [6]; in assay [7]). Further, the molecule was called inactive in assay [8], in assay [9], in [10], in assay [11], in assay [13] and in assay [14]. Besides, in [15], the molecule was called inactive. The AC50 in [1] is 1.79 µM (active); in [3], 50 µM (active); in the assay with MYC, MYC (gene 4609), 25.7 µM (active); in [12] it was 14.2 µM (active); in assay [16], 34.6 µM (active).

Turning to `Oc1ccc(C(c2ccc(O)cc2)(C(F)(F)F)C(F)(F)F)cc1`, the result (with HGF (gene 3082); in [1]; in assay [2]; in [17]; in assay [7]; in assay [9]) was inactive. The molecule was called inactive in assay [12], in assay [13] and in assay [15]. Further, the half-maximal activity concentration (AC50) in assay [3] was 75.9 µM (active); in assay [4] it was 91.8 µM (active); in assay [5], 89.2 µM (active); in [8] it was 79.3 µM (active); in [10] it was 82.7 µM (active); with MYC, MYC (gene 4609), 77.5 µM (active). The AC50 in assay [11] was 76.6 µM (active); in assay [14], 89 µM (active); in assay [16] it was 71.9 µM (active).

On to `ClC(Cl)=C(c1ccc(Cl)cc1)c1ccc(Cl)cc1`, for which the molecule was classed as inactive (with HGF (gene 3082); in assay [2]; in assay [4]; in assay [5]; in assay [17]; in assay [7]). For the same molecule, the outcome is “inactive” in assay [8]; “inactive” in assay [9]; “inactive” in [10]; “inactive” with MYC, MYC (gene 4609); “inactive” in assay [11]; “inactive” in assay [12]. Besides, the outcome in assay [13], in assay [14], in assay [15] and in assay [16] was inactive. In addition, the AC50 in assay [1] was 50 µM (active).

On to `Cc1cc(O)ccc1Cl`, for which the result (with HGF (gene 3082); in assay [1]; in assay [2]; in assay [4]; in assay [5]; in assay [17]) was inactive. Besides, the outcome in assay [18] is “inactive”; in assay [7], “inactive”; in assay [8], “inactive”; in [9], “inactive”; in assay [10], “inactive”; in the assay with MYC, MYC (gene 4609), “inactive”. The molecule was called inactive in assay [11], in [12], in [13], in assay [14], in [15] and in assay [16].
